Reference: PubChem BioAssay (Tox21)
Records with an inconclusive call do not appear. Activity calls are given as the source filed them. Unless noted, calls follow the shape of the dose curve; as a rule, active = well fitted inhibition curve with a large enough effect in the repeat runs; inconclusive = weak or mixed curves; inactive = no such curve, though single readings can be large or run the other way.

assay: qHTS assay to identify small molecule antagonists of the estrogen related receptor (ERR) signaling pathway from Tox21 library (AID 1224848); settings: ERR reporter cell line, luciferase antagonist mode, 18 h; series mostly up to 92.4 µM; activity, negative = inhibition: at the top concentration; also: nearly all actives have a fitted effect of over 50% in size; also: potency is read from the fitted curve at half-maximal effect
Method in brief: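 Tox21 10K compounds in DMSO tested for ERR pathway antagonism in NTP's ERR cell line; 18 h, 37 C exposure; ONE-Glo luminescence.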
% is scaled to controls: 0 for no effect and ±100 for the full control effect.

SMILES	activity, negative = inhibition	Potency
CCCCc1ccc2nc(NC(=O)OC)[nH]c2c1	31% [at 42.5 µM] (inactive)	
Cc1nc(-c2ccccn2)ncc1C(=O)Nn1cc(C)c2cc(F)ccc21		54.5 µM (active)
C=CCCC=C	6.86% (inactive)	
O=C(CC(=O)C(F)(F)F)c1ccccc1	-11.6% (inactive)	
Clc1cccc(-c2cc(Cl)cc(Cl)c2)c1	-5.13% (inactive)	
Cc1ccc(C=O)s1	4.37% (inactive)	
O=C(O)CN(CCN(CC(=O)O)CC(=O)O)CCN(CC(=O)O)CC(=O)O	11.2% [at 19 µM] (inactive)	
CN(C)CCOc1ccccc1Cc1ccccc1	11.1% [at 42.5 µM] (inactive)	
NC(Cc1ccc(F)cc1)C(=O)O (stereo unspecified)	1.15% [at 8.39 µM] (inactive)	
O=C1CCN(c2ccccc2)N1		17.3 µM (active)
CC1=C(CC(=O)O)c2cc(F)ccc2/C1=C\c1ccc(S(C)(=O)=O)cc1	15.5% [at 42.5 µM] (inactive)	
O=c1oc2c(O)c(O)cc3c(=O)oc4c(O)c(O)cc1c4c23	4.6% [at 19 µM] (inactive)	
Nc1ccc(Oc2ccc(N)c(N)c2)cc1	84.9% (inactive)	
Cc1nc(N)nc(N)c1-c1ccc(Cl)c(Cl)c1		0.944 µM (active)
CCCNC(C)C(=O)Nc1c(C)csc1C(=O)OC (stereo unspecified)	-2% [at 42.5 µM] (inactive)	
CCCN(CCC)C(=O)C(CCC(=O)O)NC(=O)c1ccccc1 (stereo unspecified)	1.87% [at 42.5 µM] (inactive)	
CC1(C)S[C@@H]2[C@H](NC(=O)C(C(=O)O)c3ccccc3)C(=O)N2[C@H]1C(=O)O (stereo partly specified)	12.6% [at 42.5 µM] (inactive)	
COc1ccc(Nc2ccc(OC)cc2)cc1	75.1% (inactive)	
CC(CNC1CCCCC1)OC(=O)c1ccccc1 (stereo unspecified)	19% [at 42.5 µM] (inactive)	
O=C1N(c2ccccc2)c2ccccc2C1(Cc1ccncc1)Cc1ccncc1	8.93% [at 42.5 µM] (inactive)	

assay: qHTS assay to identify small molecule agonists of the estrogen related receptor (ERR) signaling pathway from Tox21 library (AID 1224849; calls by dose curve; also: nearly all actives have a fitted effect of over 15% in size); settings: ERR reporter cell line, ONE-Glo luciferase, 18 h; at 92.4 µM (top of the series) unless noted
Method in brief: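 Quantitative HTS in agonist format: NTP ERR cell line, compounds transferred in DMSO after 6 h plating, 18 h incubation at 37 C, ONE-Glo luminescence endpoint.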

SMILES	activity change, positive = activation
Cc1nc(-c2ccccn2)ncc1C(=O)Nn1cc(C)c2cc(F)ccc21	-53.1% (inactive)
C=CCCC=C	2.68% (inactive)
O=C(CC(=O)C(F)(F)F)c1ccccc1	-6.03% (inactive)
Cc1ccc(C=O)s1	3.35% (inactive)
O=C(O)CN(CCN(CC(=O)O)CC(=O)O)CCN(CC(=O)O)CC(=O)O	5.66% [at 19 µM] (inactive)
CN(C)CCOc1ccccc1Cc1ccccc1	6.12% [at 42.5 µM] (inactive)
NC(Cc1ccc(F)cc1)C(=O)O (stereo unspecified)	0.59% [at 8.39 µM] (inactive)
O=C1CCN(c2ccccc2)N1	-36.4% (inactive)
CC(C)C1=CC2=CC[C@@H]3[C@](C)(CCC[C@@]3(C)C(=O)O)[C@H]2CC1	-16.7% (inactive)
O=c1oc2c(O)c(O)cc3c(=O)oc4c(O)c(O)cc1c4c23	2.5% [at 19 µM] (inactive)
Nc1ccc(Oc2ccc(N)c(N)c2)cc1	53.1% (active)
Cc1nc(N)nc(N)c1-c1ccc(Cl)c(Cl)c1	-56.5% [at 42.5 µM] (inactive)
CCCNC(C)C(=O)Nc1c(C)csc1C(=O)OC (stereo unspecified)	-1.49% [at 42.5 µM] (inactive)
CC1(C)S[C@@H]2[C@H](NC(=O)C(C(=O)O)c3ccccc3)C(=O)N2[C@H]1C(=O)O (stereo partly specified)	8.06% [at 42.5 µM] (inactive)
COc1ccc(Nc2ccc(OC)cc2)cc1	38% (active)
CN1CCN(C2=Nc3ccccc3Oc3ccc(Cl)cc32)CC1	-21.9% [at 42.5 µM] (inactive)
